{
  "source": "PubChem BioAssay (Tox21)",
  "note": "Values joined by “and” are separate entries in the source; they are usually repeats but may differ in a detail not shown here. Identical values can stand only once. Inconclusive results are not listed. Where a structure was tested more than once in an assay, its records may differ in their call. Active and inactive are the calls of the source. Calls follow the shape of the dose curve; as a rule, active = well fitted cell-killing curve with a large enough effect in the repeat runs; inconclusive = weak or mixed curves; inactive = no such curve, though single readings can be large or run the other way. % is scaled to controls: 0 for no effect and ±100 for the full control effect; potency is read from the fitted curve at half-maximal effect.",
  "data": [
    {"assay": "qHTS assay for identifying genotoxic compounds that show differential cytotoxicity against isogenic chicken DT40 cell lines with known DNA damage response pathways - Rad54/Ku70 mutant cell line (AID 743015); also: nearly all actives have a fitted effect of over 60% in size", "settings": "DT40 Rad54/Ku70 mutant viability, CellTiter-Glo, 40 h; series mostly up to 66.8 µM; activity change, negative = cytotoxicity: at the top concentration", "excerpt": "National Center for Advancing Translational Sciences [NCATS]\nNIH Chemical Genomics Center [NCGC]\nU.S. Environmental Protection Agency [EPA]\nNational Institutes of Environmental Health Sciences [NIEHS]\nNational Toxicology Program [NTP]\nU.S. Food and Drug Administration [FDA]\nDNA repair pathways play a critical role in cellular homeostasis by repairing DNA damage induced by endogenous processes and xenobiotics. Isogenic chicken DT40 cell lines deficient in different DNA repair pathways can be used to identify genotoxic compounds and aid in characterizing the nature of the DNA damage induced. Two DNA repair-deficient cell lines with disrupted genes, Rad54/Ku70 or Rev3, were used to screen the Tox21 10K compound library. Possible genotoxicity was based on the presence of a significant increase in cytotoxicity in one or more of the DNA repair-deficient cell lines compared to that observed in the parental DNA repair-proficient cell line. CellTiter Glo viability assay (Promega, Madison, WI) was used to measure cell viability in these cells after compound treatment. This assay includes the data from the Rad54/Ku70 mutant cell line.\nTox21 Assay Protocol Summary:\n300 DT40 mutant cells in 5 uL/well were dispensed into white, solid-bottom 1536-well plates using a Multidrop Combi (ThermoFisher Scientific, Waltham, MA) dispenser. After the assay plates were incubated at 37 C/5% CO2 for approximately 0.5 hour, 23 nL of compounds dissolved in DMSO, positive controls or DMSO only was transferred into the assay plate by a pintool work station (Kalypsys, San Diego, CA). The assay plates were incubated at 37 C/5% CO2 for 40 hours. After 5 uL per well of CellTiter-Glo reagent was added into each well of the assay plates, the plates were incubated for 30 min at room temperature and the luminescence intensity of the plates was measured using a ViewLux (PerkinElmer, Shelton, CT) plate reader.", "values": [
      {"smiles": "C[N+](C)(C)C", "Potency": "inactive"},
      {"smiles": "Nc1ccc2ccccc2c1", "activity change, negative = cytotoxicity": "-5.3% (inactive)"},
      {"smiles": "CC(C)=CC1C(C(=O)OCc2cccc(Oc3ccccc3)c2)C1(C)C", "note": "(stereo not given)", "activity change, negative = cytotoxicity": "0.66% (inactive)"},
      {"smiles": "CCOC(=O)c1ccccc1N", "Potency": "inactive"},
      {"smiles": "CCCCCCCC[N+](C)(CCCCCCCC)CCCCCCCC", "Potency": "610 nM (active) and 273 nM (active) and 386 nM (active)"},
      {"smiles": "CC(C)Nc1ccc(Nc2ccccc2)cc1", "Potency": "8.41 µM (active) and 15.3 µM (active) and 10.9 µM (active)"},
      {"smiles": "C=CC(Cl)CCl", "note": "(stereo not given)", "Potency": "inactive"},
      {"smiles": "CCC[CH2][Sn]([Cl])([Cl])[CH2]CCC", "Potency": "348 nM (active) and 17.2 nM (active)"},
      {"smiles": "CNC(=O)CSP(=S)(OC)OC", "activity change, negative = cytotoxicity": "-1.22% [at 95.1 µM] (inactive)"},
      {"smiles": "CCNc1nc(Cl)nc(NC(C)(C)C#N)n1", "Potency": "inactive"},
      {"smiles": "CC(C)(c1ccccc1)c1ccc(O)c(C(C)(C)c2ccccc2)c1", "Potency": "13.6 µM (active) and 9.69 µM (active)"},
      {"smiles": "CC[n+]1c(-c2ccccc2)c2cc(N)ccc2c2ccc(N)cc21", "Potency": "298 nM (active) and 750 nM (active) and 85.9 nM (active)"},
      {"smiles": "COP(=S)(OC)Oc1ccc(S(=O)(=O)N(C)C)cc1", "Potency": "inactive and 34.4 µM (active)"},
      {"smiles": "CCOP(=O)(O)OCC", "note": "(tested in a mixture with another compound)", "Potency": "inactive and 96.1 nM (active)"},
      {"smiles": "CC(C)=CC1C(C(=O)OCN2C(=O)C3=C(CCCC3)C2=O)C1(C)C", "note": "(stereo not given)", "Potency": "27.3 µM (active)"},
      {"smiles": "O=C(O)CF", "Potency": "inactive"},
      {"smiles": "ClC(Cl)=C(Cl)C(Cl)=C(Cl)Cl", "Potency": "inactive"},
      {"smiles": "CC(C)(c1ccc(OCC2CO2)cc1)c1ccc(OCC2CO2)cc1", "note": "(stereo not given)", "Potency": "55.2 µM (active) and 27.3 µM (active)"},
      {"smiles": "N#CC(c1ccccc1)c1ccccc1", "Potency": "inactive"},
      {"smiles": "C[N+](C)(C)CC(=O)[O-]", "Potency": "inactive"},
      {"smiles": "CCOS(=O)(=O)OCC", "Potency": "inactive"},
      {"smiles": "CCCCCCCCCC(CC)c1ccc(S(=O)(=O)O)cc1", "note": "(stereo not given)", "Potency": "inactive and 30.6 µM (active) and 47.2 µM (active)"},
      {"smiles": "CCCCOCC1CO1", "note": "(stereo not given)", "Potency": "inactive"},
      {"smiles": "C[N+](C)(C)CC(=O)O", "Potency": "inactive"},
      {"smiles": "NN=C(N)N", "activity change, negative = cytotoxicity": "5.44% (inactive)"},
      {"smiles": "ClCc1ccccn1", "Potency": "inactive"},
      {"smiles": "OCCOCCO", "Potency": "inactive"},
      {"smiles": "C=CC(=O)OCC(CC)(COC(=O)C=C)COC(=O)C=C", "Potency": "2.5 µM (active) and 2.43 µM (active)"},
      {"smiles": "Brc1ccc(Br)cc1", "activity change, negative = cytotoxicity": "8.7% (inactive)"},
      {"smiles": "ClC(Cl)(Cl)Br", "Potency": "inactive"},
      {"smiles": "CCCCSP(=O)(SCCCC)SCCCC", "activity change, negative = cytotoxicity": "-17.8% (inactive)"},
      {"smiles": "COC(=O)Nc1nc2ccccc2[nH]1", "Potency": "6.86 µM (active) and 7.7 µM (active)"},
      {"smiles": "CCOP(=S)(OCC)SCSC(C)(C)C", "Potency": "inactive"},
      {"smiles": "CCCCCCCCCc1ccc(O)cc1", "Potency": "30.9 µM (active)"},
      {"smiles": "CC1CC(=O)O1", "note": "(stereo not given)", "Potency": "inactive"},
      {"smiles": "ClCC(Cl)CCl", "Potency": "inactive"},
      {"smiles": "CCN(CC)C(=O)C(C)Oc1cccc2ccccc12", "note": "(stereo not given)", "Potency": "17.2 µM (active)"},
      {"smiles": "COP(=S)(OC)SCn1nnc2ccccc2c1=O", "Potency": "60 µM (active) and 61.1 µM (active)"},
      {"smiles": "O=C(O)c1nn(Cc2ccc(Cl)cc2Cl)c2ccccc12", "Potency": "inactive"},
      {"smiles": "NC(=O)CN1CCCC1=O", "Potency": "inactive"}
    ]}
  ]
}
